Drawing on PubChem BioAssay AID1347418 (Sanford-Burnham Center for Chemical Genomics, 2020), this text covers inhibition for 104 compounds.

The campaign covered roughly 1,300 compounds. About 750 (58%) were called active. The list shows a part of the results. Unmarked numbers belong to inactive results.

The target of the experiment is Sulfhydryl oxidase 1 (Homo sapiens) (UniProt O00391). The experiment is described as follows: inhibition of human sulfhydryl oxidase QSOX1 – biochemical, ROS-Glo H2O2 luminescence, HTS, primary screen (AID 1347418). Conditions: recombinant QSOX1, ROS-Glo H2O2 luminescence; at 12.5 µM; hits give high values; active = any value above zero.
Sequence of Sulfhydryl oxidase 1 (Homo sapiens) (O00391 whole entry, looked up): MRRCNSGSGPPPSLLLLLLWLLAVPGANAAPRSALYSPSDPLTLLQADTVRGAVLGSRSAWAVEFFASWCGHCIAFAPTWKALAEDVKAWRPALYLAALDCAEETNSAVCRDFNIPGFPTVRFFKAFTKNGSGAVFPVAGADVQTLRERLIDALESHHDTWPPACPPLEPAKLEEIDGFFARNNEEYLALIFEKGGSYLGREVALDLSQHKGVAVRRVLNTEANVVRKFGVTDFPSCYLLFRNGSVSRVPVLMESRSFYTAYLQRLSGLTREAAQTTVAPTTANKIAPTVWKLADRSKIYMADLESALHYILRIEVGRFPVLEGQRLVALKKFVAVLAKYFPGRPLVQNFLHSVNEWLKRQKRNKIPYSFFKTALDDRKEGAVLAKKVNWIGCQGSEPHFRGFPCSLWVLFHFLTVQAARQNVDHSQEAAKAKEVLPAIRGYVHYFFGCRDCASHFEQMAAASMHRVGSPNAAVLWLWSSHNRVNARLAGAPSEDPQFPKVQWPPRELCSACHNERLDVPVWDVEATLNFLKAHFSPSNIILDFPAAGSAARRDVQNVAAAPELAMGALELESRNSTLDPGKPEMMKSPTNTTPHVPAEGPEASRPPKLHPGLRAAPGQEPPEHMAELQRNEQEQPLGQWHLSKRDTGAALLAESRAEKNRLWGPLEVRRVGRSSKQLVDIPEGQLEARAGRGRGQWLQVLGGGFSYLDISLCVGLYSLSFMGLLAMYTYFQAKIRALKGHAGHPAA
One may read the inhibition as the change of the read-out against control, counted positive when it falls. Take `CCCCS(=N)(=O)CC[C@H](N)C(=O)O` (some centres undefined): the inhibition is 2.8% (active). For `Cc1cc(NC2CCCCC2)nc(-n2nc(C)cc2C)n1`, the inhibition is 1.1% (active). The figure for `CNC(=O)[C@H]1O[C@@H](n2cnc3c(NCc4cccc(I)c4)ncnc32)C(O)[C@H]1O` (some centres undefined) is -1.8%; for `CN1CCc2cc(Cl)c(O)cc2[C@@H](c2ccccc2)C1` it is 10.2% (active). The figure for `CN1CCN(c2nc3cc(C(F)(F)F)ccc3n3cccc23)CC1` is 6.5% (active); for `CN1C2CCC1CC(OC(=O)C(CO)c1ccccc1)C2` (centres undefined) it is 3% (active). On to `Nc1nc2c(ncn2COCCO)c(=O)[nH]1`, for which the inhibition is 0%.

Turning to `NCCS`, the inhibition was 3.5% (active). The result for `CCCCNC(=O)NS(=O)(=O)c1ccc(C)cc1` reads -6.3%; that for `O=c1c(O)c(-c2ccc(O)cc2O)oc2cc(O)cc(O)c12`, 41.5% (active). `COc1ccc(NC(=O)c2ccc(-c3ccc(-c4noc(C)n4)cc3C)cc2)cc1N1CCN(C)CC1`: the inhibition is -1.1%. The figure for `CCCCCN(CCCCC)C(=O)C(CCC(=O)O)NC(=O)c1ccc(Cl)c(Cl)c1` (centres undefined) is 3% (active); for `CN1C2CCC1CC(OC(=O)c1c[nH]c3ccccc13)C2` (centres undefined) it is 2.4% (active); for `N[C@@H](CCCC(=O)O)C(=O)O` it is 6.7% (active). Take `O=C(c1ccc(OCCN2CCCCC2)cc1)c1c(-c2ccc(O)cc2)sc2cc(O)ccc12`: the inhibition is 20.1% (active). The figure for `O=C(O)c1cc(=O)c2ccccc2[nH]1` is 5.6% (active); for `OC[C@H]1NC[C@@H](O)[C@@H]1O` it is 3.1% (active); for `C[C@@H](O)[C@H]1C(=O)N2C(C(=O)O)=C(SCCN=CN)C[C@H]12` it is -5.2%. The figure for `COc1ccccc1N1CCN(CCCCN2C(=O)c3ccccc3C2=O)CC1` is 3.6% (active). Turning to `C=C1C[C@@]23CC[C@H]4[C@@](C)(CCC[C@@]4(C)C(=O)OC4OC(CO)C(O)C(O)C4O)[C@@H]2CCC1(OC1OC(CO)C(O)C(O)C1OC1OC(CO)C(O)C(O)C1O)C3` (some centres undefined), the inhibition was 5.4% (active).

Take `CC(=O)/C=C1\C(=O)N(C)c2ccccc21`: the inhibition was 7.8% (active). For `NC1CCN(c2cccc(Cl)n2)CC1`, the inhibition was -5.8%.

With `NO`, the inhibition was -19.9%. The result for `C[C@]12CCC(=O)C=C1CC[C@@H]1[C@@H]2CC[C@@]2(C)[C@H]1CC[C@]2(O)C(=O)CO` reads 1.9% (active); that for `CN(C)CCN(Cc1cccs1)c1ccccn1`, 7% (active); that for `CCCCCC[C@@H]([C@@H](C)O)n1cnc2c(N)ncnc21`, -0.9%. Regarding `CC(CCc1ccccc1)NCC(O)c1ccc(O)c(C(N)=O)c1` (centres undefined), the inhibition was 2.1% (active). The figure for `c1ccc2c(c1)CC(N1CCN(c3cccc4c3OCCO4)CC1)C2` is 4.5% (active); for `CCN(CC)CCNC(=O)c1cc(S(C)(=O)=O)ccc1OC` it is -3.2%; for `NC(=S)c1ccc[n+]([C@@H]2O[C@@H](COP(=O)([O-])OP(=O)(O)OC[C@H]3O[C@@H](n4cnc5c(N)ncnc54)C(OP(=O)(O)O)[C@H]3O)C(O)C2O)c1` (some centres undefined) it is 3.1% (active). `CC(=O)OCC(=O)[C@@]1(O)CC[C@H]2[C@@H]3CCC4=CC(=O)CC[C@]4(C)[C@H]3C(=O)C[C@@]21C`: the inhibition was -7.3%.

`CSc1nc(N)c2ncn([C@@H]3O[C+](COP(=O)([O-])OP(=O)(O)O)[C@H](O)C3O)c2n1` (some centres undefined): the inhibition is 0.7% (active). For the compound `C[C@]12CC[C@@H]3c4ccc(O)cc4C[C@@H](CCCCCCCCCS(=O)CCCC(F)(F)C(F)(F)F)[C@H]3[C@@H]1CC[C@@H]2O` (some centres undefined), the inhibition was -4.8%. The result for `Nc1nc(N)c(N=O)c(OCC2CCCCC2)n1` reads 20.8% (active); that for `CSC(N)=NCCC[C@H](N)C(=O)O`, 1.7% (active); that for `COc1ccccc1N1CCN(CCN(C(=O)c2ccc(I)cc2)c2ccccn2)CC1`, 11.2% (active). The figure for `CN1C(=O)CC[C@H]1c1cccnc1` is -4%. The figure for `NC(=O)CC[C@H](N)C(=O)O` is 2.8% (active). As to `CCc1ccc(/C=C2/SC(=S)NC2=O)cc1`, the inhibition is -3%. The figure for `CN1CCCC1CCOC(C)(c1ccccc1)c1ccc(Cl)cc1` (centres undefined) is 0.6% (active); for `CN(C)CCC=C1c2ccccc2C=Cc2ccccc21` it is 1% (active).

For `O=c1onc2n1-c1cc(Br)ccc1OC2`, the inhibition was -0.8%.

On to `Cc1nc2n(c(=O)c1CCN1CCC(c3noc4cc(F)ccc34)CC1)CCCC2O` (centres undefined), for which the inhibition was 1.5% (active).

In the case of `C=C[C@@]1(C)CC(=O)[C@]2(O)[C@@]3(C)[C@H](O)CCC(C)(C)[C@@H]3[C@H](O)[C@H](OC(C)=O)[C@@]2(C)O1`, the inhibition is 19.3% (active). The result for `CN(C)CCCc1cc(C(=O)Nc2ccc(-c3ccncc3)cc2)ccc1O` reads 2.5% (active). The result for `Cc1ccccc1C(OCCN(C)C)c1ccccc1` (centres undefined) reads -1.5%. With `COc1cc2ncnc(Nc3cccc(Cl)c3)c2cc1OC`, the inhibition was -1.3%.

As for `CNC(=O)[C@H]1O[C@@H](n2cnc3c(NCc4ccc(N)cc4)ncnc32)C(O)[C@H]1O` (some centres undefined), the inhibition is 6% (active). On to `OC[C@H]1O[C@@H](n2cnc3c(NC4CCCC4)ncnc32)C(O)[C@H]1O` (some centres undefined), for which the inhibition is 0.7% (active). As to `Cc1cn([C@H]2C=C[C@@H](CO)O2)c(=O)[nH]c1=O`, the inhibition was 0.2% (active). The result for `CC(C)(C)c1ccc(C(=O)CCCN2CCC(OC(c3ccccc3)c3ccccc3)CC2)cc1` reads -3.2%; that for `Nc1nc2[nH]c(=O)cnc2c(=O)[nH]1`, 2.6% (active). The result for `Cc1cc(O)c2c(c1)C(=O)c1cc(O)cc(O)c1C2=O` reads 10.6% (active). In the case of `Cc1cnc(C(=O)NCCc2ccc(S(=O)(=O)NC(=O)NC3CCCCC3)cc2)cn1`, the inhibition is 5.4% (active). Turning to `Brc1ccc([C@H]2CN3CCSC3=N2)cc1`, the inhibition is 6.2% (active). The figure for `O=C1C2C=CC=CC2=NC(=S)N1CCN1CCC(=C(c2ccc(F)cc2)c2ccc(F)cc2)CC1` (centres undefined) is 4.4% (active).

In the case of `S=C(Nc1ccccc1)Nc1nccs1`, the inhibition was -0.6%. On to `O=C(CCCN1CCC(O)(c2ccc(Cl)cc2)CC1)c1ccc(F)cc1`, for which the inhibition was -4%. The result for `CCC1(C)CC(=O)NC1=O` (centres undefined) reads 0.9% (active); that for `NS(=O)(=O)c1cc2c(cc1Cl)NCNS2(=O)=O`, -0.5%.

As for `Cn1ccnc1`, the inhibition was -4.4%.

`NS(=O)(=O)C#Cc1ccccc1`: the inhibition is 0.5% (active).

For the compound `Oc1cc2c(c(Cl)c1O)CCNCC2c1ccccc1` (centres undefined), the inhibition was 24.1% (active). The figure for `O=C1NC(=O)C(c2ccccc2[N+](=O)[O-])=C1Nc1ccc(O)c(Cl)c1` is 35.4% (active). Consider `CCn1cc(C(=O)O)c(=O)c2cc3c(cc21)OCO3`, for which the inhibition was 2.6% (active). For the compound `O=C1NC(=O)/C(=C/c2ccc3c(c2)OC(F)(F)O3)S1`, the inhibition was -1.5%. The figure for `COc1cccc2c1[C@@H]1CN(CCCCn3c(=O)[nH]c4c(sc5ncc(-c6ccccc6)nc54)c3=O)C[C@@H]1CO2` is -1.5%. The figure for `CCCCS(=N)(=O)CCC(N)C(=O)O` (centres undefined) is 5.6% (active); for `O=C(N[C@@H](Cc1ccccc1)C(=O)CCl)OCc1ccccc1` it is -6.4%. The result for `COc1cc(C(O)C(=O)O)ccc1O` (centres undefined) reads 1.1% (active); that for `N[C@H](C(=O)O)[C@H](O)C(=O)O`, 0.9% (active).

Take `COc1ccccc1N1CCN(CCCNc2cc(=O)n(C)c(=O)n2C)CC1`: the inhibition is 10.9% (active). The figure for `O=C(O)CNC(=O)C(CS)Cc1ccccc1` (centres undefined) is -1.4%.

In the case of `O=C(O)CP(=O)(O)O`, the inhibition was -4%. The figure for `Oc1ccc(-c2nc(-c3ccc(F)cc3)c(-c3ccncc3)[nH]2)cc1` is 31.8% (active); for `NC(N)=NC(=O)c1nc(Cl)c(N2CCCCCC2)nc1N` it is 1.7% (active); for `N#CC(=C(\N)Sc1ccccc1N)/C(C#N)=C(/N)Sc1ccccc1N` it is 44.1% (active). For `Cc1nc(N=Nc2ccc(C(=O)O)cc2)c(COP(=O)(O)O)c(C=O)c1O`, the inhibition was 0.9% (active).

In the case of `C=Cc1c(C)c2cc3[nH]c(cc4nc(cc5nc(cc1[nH]2)C(C)=C5CCC(=O)O)C(CCC(=O)O)=C4C)c(C)c3C=C`, the inhibition is -1.1%. On to `CN(C)CCCO[C@@H]1[C@H]2OC(C)(C)O[C@H]2O[C@@H]1C(O)CO` (some centres undefined), for which the inhibition is 1.3% (active). Regarding `c1ccc(C(NCCNC(c2ccccc2)c2ccccc2)c2ccccc2)cc1`, the inhibition was 6% (active). The figure for `Cc1nc2sccn2c(=O)c1CCN1CCC(=C(c2ccccc2)c2ccc(F)cc2)CC1` is 1.2% (active). For `Nn1nnc2ccccc21`, the inhibition was 0.7% (active). On to `CC(=O)O[C@]1(C(C)=O)CC[C@H]2[C@@H]3C=C(Cl)C4=CC(=O)[C@@H]5C[C@@H]5[C@]4(C)[C@H]3CC[C@@]21C`, for which the inhibition was 6.1% (active). For `C=C[C@H]1CN2CC[C@@H]1C[C@@H]2[C@H](O)c1ccnc2ccc(OC)cc12`, the inhibition is -1.1%. Take `O=C(c1ccc(Cl)cc1)N1CCN(c2ccc([N+](=O)[O-])c3ncccc23)CC1`: the inhibition is 1.5% (active).

`CCOC(=O)C1=C[C@]2(CC)CCCN3CCc4c(n1c1ccccc41)[C@@H]32`: the inhibition is 0.9% (active). The result for `CN(Cc1cnc2nc(N)nc(N)c2n1)c1ccc(C(=O)N[C@@H](CCC(=O)O)C(=O)O)cc1` reads -2.2%.

In the case of `C[C@]12C=CC(=O)C=C1CC[C@@H]1C2=CC[C@]2(C)[C@@H](C(=O)CN3CCN(c4cc(N5CCCC5)nc(N5CCCC5)n4)CC3)CC[C@@H]12`, the inhibition is -5.3%. On to `CC(CN(C)C)CN1c2ccccc2CCc2ccccc21` (centres undefined), for which the inhibition is 2% (active). The figure for `COc1cc2c(cc1OC)-c1cc(=Nc3c(C)cc(C)cc3C)n(C)c(=O)n1CC2` is -1.4%; for `COc1cc2nc(N3CCN(C(=O)C4COc5ccccc5O4)CC3)nc(N)c2cc1OC` (centres undefined) it is 4.9% (active); for `CCSC(=N)N` it is 0.7% (active). The figure for `CC(C)NNC(=O)c1ccncc1` is 1.1% (active); for `C[C@H]1CC2C3CCC4=CC(=O)C=C[C@]4(C)[C@@]3(Cl)[C@@H](O)C[C@]2(C)[C@@]1(O)C(=O)CO` (some centres undefined) it is 8.8% (active); for `CC(COc1ccccc1)N(CCCl)Cc1ccccc1` (centres undefined) it is 9.5% (active).

Regarding `OC[C@H]1O[C@H](n2cnc3c(N[C@H]4CCC[C@@H]4O)ncnc32)[C@H](O)[C@@H]1O`, the inhibition is -1.9%. The figure for `C#CCN(C)CCCOc1ccc(Cl)cc1Cl` is -1.5%; for `CNCCCN1c2ccccc2CCc2ccccc21` it is 5.2% (active); for `CCN(CC)CCOCCOC(=O)C1(c2ccccc2)CCCC1` it is 6.3% (active). With `N[C@@H](Cc1ccc(O)c(I)c1)C(=O)O`, the inhibition was -5.7%. The figure for `O=c1ccn([C@@H]2O[C@H](COP(=O)(O)OP(=O)(O)O)[C@@H](O)[C@H]2O)c(=O)[nH]1` is -4.1%; for `CC(C)(C)C(=O)Oc1ccc(S(=O)(=O)Nc2ccccc2C(=O)NCC(=O)O)cc1` it is -1%; for `CCCN(CC1CC1)c1nc(C)nc(Nc2c(Cl)cc(Cl)cc2Cl)c1Cl` it is 0.1% (active).
